Shown are actives, neighbours in structure and some others; about 3.3% of the full set was active somewhere.
Calb FLC: C. albicans growth modulation with fluconazole; growth inhibition, % (no concentration beside the values); C. albicans CaCi-2 (fluconazole-resistant clinical isolate) + fluconazole, Alamar Blue growth, 48 h; 300,000 tested, 0.57% active; AID 1979;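 active = growth inhibition above about 58% in most replicates, limit read from the data, passing the limit was not always enough; inconclusive = exactly half the replicates above a set limit; inactive = most replicates below a set limit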;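 note: all wells also contain fluconazole at 8 µg/ml as a sub-toxic cotreatment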
Efflux pump inh: antifungal efflux pump inhibition, Nile Red retention | S. cerevisiae Candida pump triplex | inhibition, % at 10 µM | 330,000 tested, 0.44% active | AID 485275;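 active = plate passing quality check with inhibition over a set limit, or well fluorescence over plate mean plus 4 SD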;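 note: Nile Red retained in pooled yeast measured as flow cytometry median fluorescence; higher means more Nile Red kept so more efflux inhibition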
H9c2 protect: myocardial damage modulation in H9c2 cells; H9c2 cardiomyocytes, H2O2 injury protection, ATPLite, 2 h; 360,000 tested, 0.63% active; protection from H2O2 cell death, % at 20 µM;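 active = compounds giving at least 50% protection of heart cells from peroxide-induced death in the single-dose screen, raw or plate-pattern-corrected value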
PHOSPHO1 block: blocks human PHOSPHO1 phosphatase activity | Q8TCT1 | recombinant PHOSPHO1, absorbance phosphatase assay | inhibition, % at 13.3 µM | 290,000 tested, 1.1% active; in the data active = inhibition above about 60%
Cl transport mod: KCC2 (human) Cl- transport modulation | KCC2 cells, thallium flux FluoZin-2 fluorescence | Q9H2X9 | B-score of Tl+ flux slope (higher = more flux/activation; lower = inhibition) at 10 µM | 190,000 tested, 2.2% active;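 active = thallium flux slope and its plate-corrected score both differing from the plate sample mean at a set confidence after two filtering rounds, in either direction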;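 note: slope of fluorescence scaled to starting intensity during 10 to 20 s after thallium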
Target sequence (Q9H2X9 whole entry, looked up): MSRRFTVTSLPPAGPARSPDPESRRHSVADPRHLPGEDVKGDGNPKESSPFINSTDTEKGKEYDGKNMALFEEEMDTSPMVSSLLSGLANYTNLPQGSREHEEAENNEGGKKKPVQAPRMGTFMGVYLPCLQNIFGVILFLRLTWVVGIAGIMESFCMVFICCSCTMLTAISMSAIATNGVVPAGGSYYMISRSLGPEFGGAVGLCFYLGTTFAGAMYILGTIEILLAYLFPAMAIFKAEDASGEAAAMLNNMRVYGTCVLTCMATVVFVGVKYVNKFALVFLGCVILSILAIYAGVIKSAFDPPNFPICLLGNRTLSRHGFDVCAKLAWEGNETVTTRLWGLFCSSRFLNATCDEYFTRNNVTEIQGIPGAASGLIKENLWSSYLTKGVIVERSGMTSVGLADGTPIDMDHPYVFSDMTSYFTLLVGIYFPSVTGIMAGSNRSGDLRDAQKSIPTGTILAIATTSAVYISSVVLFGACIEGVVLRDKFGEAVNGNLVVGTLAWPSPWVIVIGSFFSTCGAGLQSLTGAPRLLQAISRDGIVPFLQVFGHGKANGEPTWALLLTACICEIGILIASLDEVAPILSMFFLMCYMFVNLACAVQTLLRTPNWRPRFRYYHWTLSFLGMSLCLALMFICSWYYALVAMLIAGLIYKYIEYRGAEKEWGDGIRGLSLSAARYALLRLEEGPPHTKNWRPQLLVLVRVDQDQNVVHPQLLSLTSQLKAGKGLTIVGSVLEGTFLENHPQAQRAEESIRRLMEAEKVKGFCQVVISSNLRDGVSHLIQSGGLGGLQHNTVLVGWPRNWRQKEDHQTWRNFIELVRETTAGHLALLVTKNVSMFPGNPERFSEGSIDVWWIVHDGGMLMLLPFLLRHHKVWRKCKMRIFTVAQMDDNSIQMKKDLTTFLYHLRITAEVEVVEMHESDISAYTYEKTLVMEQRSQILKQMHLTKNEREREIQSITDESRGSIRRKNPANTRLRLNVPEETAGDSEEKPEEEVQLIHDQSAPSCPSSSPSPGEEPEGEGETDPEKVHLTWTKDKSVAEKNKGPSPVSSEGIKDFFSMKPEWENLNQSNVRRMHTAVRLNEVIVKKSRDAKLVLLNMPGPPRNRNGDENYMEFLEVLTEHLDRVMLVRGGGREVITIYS
KCC2 secondary: confirmation of human KCC2 transport modulators; shares compounds with Cl transport mod; HEK293-KCC2, thallium flux, FluoZin2 fluorescence; active compounds read high; normalised thallium flux (F/F0 slope) at 10 µM; 3,700 tested, 15% active; AID 1713;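 active = thallium flux slope above the same plate's solvent-only control mean plus 3 SD; inconclusive = the two replicate wells disagree; inactive = no significant difference from solvent-only control wells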
KCC2 bumet counter: thallium flux despite bumetanide block in KCC2 cells, secondary assay 3 | 3,700 tested, 49% active | AID 1714 | shares compounds with Cl transport mod | HEK293-KCC2 + bumetanide/ouabain, thallium flux FluoZin2; active compounds read high | normalized thallium flux at 10 µM;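 active = thallium entry rate above the same plate's blocked-transporter control wells by more than 3 SD; inconclusive = the two repeat wells disagree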;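 note: raw slope of fluorescence over initial fluorescence between 10 and 20 s after thallium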
KCC2 sec2: KCC2 (human) modulation, second secondary assay; shares compounds with Cl transport mod; HEK293-KCC2, thallium flux FluoZin2 fluorescence; actives lie on both sides; F/F0 rise rate, 10–20 s post-thallium; normalized thallium flux at 10 µM; 3,700 tested, 23% active; AID 1715;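 active = thallium flux slope more than 3 SD above or below the plate's solvent-only control mean, mostly below; inconclusive = the two repeat wells disagreed; inactive = no significant shift from solvent-only controls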
HEK293 Tl flux: parental HEK flux effect, counter-screen | shares compounds with Cl transport mod | HEK293 parental cells, thallium flux FluoZin2, ouabain; baseline-ratio fluorescence slope, 10–20 s after thallium | thallium flux rate (normalised fluorescence) at 10 µM | 3,700 tested, 46% active;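 active = thallium flux rate significantly above the same plate's solvent-only control wells, beyond their mean plus 3 SD; inconclusive = the two replicate wells gave conflicting results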
KCC2 ouabain: KCC2 (human) modulation, ouabain retest; shares compounds with Cl transport mod; 3,700 tested, 48% active; raw Tl+ flux slope (below DMSO = inhibition, above = activation) at 10 µM; HEK293-KCC2, thallium flux FluoZin2 fluorescence; bidirectional: low = inhibitor, high = activator; AID 1717;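 active = thallium flux slope beyond 3 SD from same-plate DMSO control mean in most replicates, usually higher, sometimes lower; inconclusive = repeat tests gave conflicting results; inactive = no significant difference from controls in most replicates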;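 note: slope of initial-normalized fluorescence between seconds 10 and 20 after thallium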
HEK counter2: counter-screen for KCC2 modulators: effect in parental HEK293 cells; shares compounds with Cl transport mod; thallium flux FluoZin-2 fluorescence slope; thallium flux slope at 10 µM; 3,700 tested, 33% active; AID 1718;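 active = thallium flux slope above the same plate's solvent-control mean plus 3 SD in both duplicate wells; inconclusive = duplicate wells that disagreed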;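 note: run without ouabain in cells lacking the KCC2 cotransporter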
Numbers stand for hits; n = inactive; u = inconclusive; x = no result given.

SMILES	Calb FLC	Efflux pump inh	H9c2 protect	PHOSPHO1 block	Cl transport mod	KCC2 secondary	KCC2 bumet counter	KCC2 sec2	HEK293 Tl flux	KCC2 ouabain	HEK counter2
COC(=O)c1ccc2nc(-c3ccco3)c(Cc3ccc(OC)cc3C)n2c1	x	x	n	x	x	x	x	x	x	x	x
O=c1c2ccccc2nc(/C=C/c2ccc(Br)cc2)n1CCO	n	n	n	x	x	x	x	x	x	x	x
Cc1nnc(SCC(=O)Nc2c(Cl)cccc2Cl)n(N)c1=O	n	n	n	x	x	x	x	x	x	x	x
CCCCOC(=O)c1ccc(NC(=S)NC(=O)c2ccco2)cc1	n	n	n	n	x	x	x	x	x	x	x
CCCCCCN1N=C(C)C(C(=O)c2ccc(Cl)cc2)C1=O (centres undefined)	n	n	n	n	5	0.013	0.025	n	0.014	0.032	u
COc1ccc(OCC(=O)NC2CCCCCCC2)cc1	n	n	n	n	x	x	x	x	x	x	x
Cc1ccc(-n2c(-c3cccc(C)c3)n[nH]c2=S)cc1	u	n	n	102	5.8	n	0.02	n	0.014	0.021	0.017
O=c1c2ccccc2nc(-c2ccc(Cl)c(Cl)c2)n1O	n	n	63	n	35	0.018	0.11	u	0.062	0.083	0.023
O=C(c1ccc(S(=O)(=O)c2cccc(Cl)c2)c([N+](=O)[O-])c1)N1CCN(c2ccccn2)CC1	n	n	n	n	-4.97	n	n	0.0221	n	u	n
CCc1cccc(CC)c1NC(=S)NCCc1ccc(O)c(O)c1	n	n	n	n	n	x	x	x	x	x	x
C[C@H](CO)N1C[C@H](C)[C@H](CN(C)S(=O)(=O)c2cccc(F)c2)Oc2cc(Br)ccc2S1(=O)=O	x	x	n	x	x	x	x	x	x	x	x
CCCc1cc(=O)[nH]c(SCCc2ccccc2)n1	n	n	n	n	x	x	x	x	x	x	x
CCOC(=O)Cc1csc(NC(=S)NC(=O)CC(C)C)n1	n	n	n	n	8.8	u	0.04	n	0.014	0.036	0.011
CCCCOc1cccc(C(=O)NC(=S)Nc2cccnc2)c1	n	n	n	n	6	0.013	0.087	n	0.029	0.052	0.013
c1ccc(-n2c(-c3ccncc3)nnc2-c2ccco2)cc1	n	n	n	n	x	n	n	n	n	n	n
CCOc1cc(S(=O)(=O)NCc2ccccc2)ccc1F	n	n	n	n	x	u	n	0.024	n	u	n
O=C(NC(=S)NNC(=O)[C@H]1C[C@@H]1c1ccccc1)c1ccc(F)cc1	n	n	n	n	19.7	n	0.0198	n	0.0205	0.0297	0.0211
CCOC(=O)c1c(C)[nH]c(C(=O)COC(=O)C2(C)CC2(Cl)Cl)c1C (centres undefined)	n	n	n	n	x	n	n	n	n	n	n
O=C(NCCc1ccccc1)/C(=N\O)c1ccccc1	n	n	n	n	x	n	n	u	n	n	n
CCOC(=O)Cc1csc(NS(=O)(=O)c2cccc([N+](=O)[O-])c2)n1	n	n	n	n	x	x	x	x	x	x	x
CCOC(=O)Cc1csc(NC(=S)NC(=O)c2cccc([N+](=O)[O-])c2)n1	u	n	n	n	9.6	0.014	0.034	n	0.014	0.034	n
O=C(NC(=S)NCCC1=CCCCC1)c1ccc(Br)o1	n	n	n	n	59	u	0.066	0.075	0.077	0.077	0.07
O=C(NC1CCCC1)C(c1ccncc1)N(Cc1ccccc1)C(=O)c1ccc(-c2ccccc2)[nH]1 (centres undefined)	n	n	n	n	n	x	x	x	x	x	x

Screening results (PubChem)
